In PubChem BioAssay (EPA / NIEHS):
Calls of active or inactive are those of the source. Rule for the calls: active = hit-call score of the fitted dose curve at least 0.9, where 1 is the maximum; inactive = score below 0.9.

Key:
[1] = read-out: Tumor necrosis factor receptor superfamily member 6 (Homo sapiens) (UniProt P25445); assay: LTEA_HepaRG_FAS: Life Technologies and Expression Analysis (LTEA) Assay for Fas cell surface death receptor (FAS) using HepaRG (AID 2283447); conditions: mRNA level, 48 h; actives raise or lower the signal
In short: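 Differentiated HepaRG cells in serum-free induction medium were exposed 48 h to 8 half-log concentrations up to 100 uM in 0.5% DMSO, in duplicate. FAS mRNA was measured by qRT-PCR normalised to ACTB, GAPDH and POLR2A; bidirectional fit versus DMSO.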

[2] = read-out: Fatty acid synthase (Homo sapiens) (UniProt P49327); assay: LTEA_HepaRG_FASN: Life Technologies and Expression Analysis (LTEA) Assay for Fatty Acid Synthase (FASN) using HepaRG (AID 2283448); conditions: mRNA level, 48 h; actives raise or lower the signal
In short: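 HepaRG, 48 h exposure, 8-pt half-log series top 100 uM, 0.5% DMSO vehicle, duplicates. Readout: FASN transcript by Fluidigm qRT-PCR; housekeeping-normalized; bidirectional curve fit vs DMSO baseline.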

[3] = read-out: Cyclin D2 (CCND2), CCND2 (gene 894); assay: LTEA_HepaRG_CCND2: Life Technologies and Expression Analysis (LTEA) Assay for Cyclin D2 (CCND2) using HepaRG (AID 2283449); conditions: mRNA level, 48 h; actives raise or lower the signal;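 note: CCND2 transcript measured by TaqMan qRT-PCR and normalised to three housekeeping genes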
In short: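 HepaRG, 48 h dosing, 8-pt half-log curve from 100 uM, 0.5% DMSO; duplicate wells. Readout: CCND2 transcript by microfluidic qRT-PCR, housekeeping-normalised; bidirectional fit vs DMSO baseline.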

[4] = read-out: Cyclin Dependent Kinase Inhibitor 1A (CDKN1A), CDKN1A (gene 1026); assay: LTEA_HepaRG_CDKN1A: Life Technologies and Expression Analysis (LTEA) Assay for Cyclin Dependent Kinase Inhibitor 1A (CDKN1A) using HepaRG (AID 2283450); conditions: mRNA level, 48 h; actives raise or lower the signal
In short: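 Differentiated HepaRG cells in serum-free induction medium, exposed 48 h in duplicate to eight half-log concentrations up to 100 uM in 0.5% DMSO. mRNA measured by TaqMan qRT-PCR, normalized to ACTB, GAPDH, POLR2A; bidirectional fit versus DMSO.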

[5] = read-out: Cyclin D1 (CCND1), CCND1 (gene 595); assay: LTEA_HepaRG_CCND1: Life Technologies and Expression Analysis (LTEA) Assay for Cyclin D1 (CCND1) using HepaRG (AID 2283451); conditions: mRNA level, 48 h; actives raise or lower the signal;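 for AC50: TaqMan qRT-PCR transcript level normalised to ACTB GAPDH and POLR2A housekeeping genes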
In short: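 Differentiated HepaRG cells exposed 48 h in serum-free induction medium to eight half-log concentrations from 100 uM top, 0.5% DMSO, duplicates. CCND1 mRNA measured by Fluidigm TaqMan qRT-PCR, normalised to ACTB, GAPDH, POLR2A; bidirectional fit.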

[6] = read-out: catalase (CAT), CAT (gene 847); assay: LTEA_HepaRG_CAT: Life Technologies and Expression Analysis (LTEA) Assay for catalase (CAT) using HepaRG (AID 2283452); conditions: mRNA level, 48 h; actives raise or lower the signal
In short: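 HepaRG cells in serum-free induction medium, 0.5% DMSO vehicle, exposed 48 h in duplicate over 8 half-log concentrations from 100 uM. CAT mRNA measured by qRT-PCR, normalized to ACTB, GAPDH, POLR2A; bidirectional fit versus DMSO.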

[7] = read-out: flavin-containing dimethylaniline monooxygenases 3 (FMO3), FMO3 (gene 2328); assay: LTEA_HepaRG_FMO3: Life Technologies and Expression Analysis (LTEA) Assay for flavin-containing dimethylaniline monooxygenases 3 (FMO3) using HepaRG (AID 2283453); conditions: mRNA level, 48 h; actives raise or lower the signal
In short: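 Eight-point concentration-response in serum-free HepaRG cultures (top 100 uM, 0.5% DMSO, 48 h). Read-out: FMO3 mRNA level normalized to three endogenous control genes, fitted bidirectionally versus vehicle.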

[8] = read-out: Cytochrome P450 (CYP1A1), CYP1A1 (gene 1543); assay: LTEA_HepaRG_CYP1A1: Life Technologies and Expression Analysis (LTEA) Assay for Cytochrome P450 (CYP1A1) using HepaRG (AID 2283454); conditions: mRNA level, 48 h; actives raise or lower the signal
In short: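 Differentiated human HepaRG cells, after 48 h plating, exposed in duplicate for 48 h in serum-free induction medium to 8 half-log concentrations up to 100 uM in 0.5% DMSO. CYP1A1 mRNA by qRT-PCR, normalized to ACTB/GAPDH/POLR2A; bidirectional fit versus DMSO.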

[9] = read-out: CFLAR gene, CFLAR (gene 8837); assay: LTEA_HepaRG_CFLAR: Life Technologies and Expression Analysis (LTEA) Assay for CFLAR gene using HepaRG (AID 2283455); conditions: mRNA level, 48 h; actives raise or lower the signal
In short: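 qRT-PCR read-out (Fluidigm/TaqMan) of CFLAR mRNA, normalized to three housekeeping genes, in differentiated human HepaRG cells after 48 h chemical exposure; 8-point half-log series from 100 uM in 0.5% DMSO; bidirectional curve fitting versus DMSO.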

[10] = read-out: Forkhead box O1 (FOXO1), FOXO1 (gene 2308); assay: LTEA_HepaRG_FOXO1: Life Technologies and Expression Analysis (LTEA) Assay for Forkhead box O1 (FOXO1) using HepaRG (AID 2283456); conditions: mRNA level, 48 h; actives raise or lower the signal
In short: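 HepaRG, 48 h exposure, 8-pt half-log series from 100 uM in 0.5% DMSO, duplicates; Fluidigm qRT-PCR mRNA, housekeeping-normalised; bidirectional fit vs DMSO baseline.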

[11] = read-out: growth arrest and DNA damage 45 (GADD45A), GADD45A (gene 1647); assay: LTEA_HepaRG_GADD45A: Life Technologies and Expression Analysis (LTEA) Assay for growth arrest and DNA damage 45 (GADD45A) using HepaRG (AID 2283458); conditions: mRNA level, 48 h; actives raise or lower the signal
In short: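 HepaRG, 48 h exposure, 8 conc. (top 100 uM, half-log steps), 0.5% DMSO vehicle, duplicates. Read-out: qRT-PCR mRNA level, housekeeping-normalized (ACTB/GAPDH/POLR2A). Curves fit bidirectionally vs DMSO baseline.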

[12] = read-out: Forkhead box O3 (FOXO3), FOXO3 (gene 2309); assay: LTEA_HepaRG_FOXO3: Life Technologies and Expression Analysis (LTEA) Assay for Forkhead box O3 (FOXO3) using HepaRG (AID 2283459); conditions: mRNA level, 48 h; actives raise or lower the signal
In short: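 qRT-PCR readout of FOXO3 transcript, normalized to three housekeeping genes (ACTB, GAPDH, POLR2A); gain or loss fitted against 0.5% DMSO vehicle. HepaRG cells, 48 h chemical exposure, 8-point half-log series, top 100 uM.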

[13] = read-out: ABC Transporter (ABCB1), ABCB1 (gene 5243); assay: LTEA_HepaRG_ABCB1: Life Technologies and Expression Analysis (LTEA) Assay for ABC Transporter (ABCB1) using HepaRG (AID 2283460); conditions: mRNA level, 48 h; actives raise or lower the signal
In short: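 HepaRG, 48 h exposure, 8-pt half-log series from 100 uM, 0.5% DMSO vehicle, duplicates. Readout: ABCB1 transcript by Fluidigm TaqMan qRT-PCR, housekeeping-normalized; bidirectional curve fit vs DMSO baseline.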

[14] = read-out: growth arrest and DNA damage 45 (GADD45B), GADD45B (gene 4616); assay: LTEA_HepaRG_GADD45B: Life Technologies and Expression Analysis (LTEA) Assay for growth arrest and DNA damage 45 (GADD45B) using HepaRG (AID 2283461); conditions: mRNA level, 48 h; actives raise or lower the signal
In short: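 Differentiated human HepaRG cells in serum-free induction medium exposed 48 h in duplicate to eight concentrations, top 100 uM, half-log steps, 0.5% DMSO. GADD45B mRNA by TaqMan qRT-PCR, normalized to ACTB, GAPDH, POLR2A; bidirectional fit versus DMSO.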

[15] = read-out: ABC Transporter (ABCC3), ABCC3 (gene 8714); assay: LTEA_HepaRG_ABCC3: Life Technologies and Expression Analysis (LTEA) Assay for ABC Transporter (ABCC3) using HepaRG (AID 2283462); conditions: mRNA level, 48 h; actives raise or lower the signal
In short: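 Differentiated human HepaRG cells exposed 48 h in serum-free induction medium, 0.5% DMSO vehicle, 8-point half-log series to 100 uM in duplicate. ABCC3 mRNA by qRT-PCR, normalised to ACTB, GAPDH, POLR2A; bidirectional fit vs DMSO.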

[16] = read-out: ABC Transporter (ABCB11), ABCB11 (gene 8647); assay: LTEA_HepaRG_ABCB11: Life Technologies and Expression Analysis (LTEA) Assay for ABC Transporter (ABCB11) using HepaRG (AID 2283463); conditions: mRNA level, 48 h; actives raise or lower the signal
In short: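 HepaRG, 48 h exposure, 8-pt half-log CRC top 100 uM, 0.5% DMSO vehicle, duplicates. Readout: TaqMan qRT-PCR of ABCB11 mRNA, housekeeping-normalized (ACTB/GAPDH/POLR2A). Bidirectional fit vs DMSO baseline.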

[17] = read-out: ABC Transporter (ABCC2), ABCC2 (gene 1244); assay: LTEA_HepaRG_ABCC2: Life Technologies and Expression Analysis (LTEA) Assay for ABC Transporter (ABCC2) using HepaRG (AID 2283464); conditions: mRNA level, 48 h; actives raise or lower the signal
In short: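 Differentiated HepaRG cells in serum-free induction medium exposed 48 h to eight half-log concentrations up to 100 uM, 0.5% DMSO, in duplicate. ABCC2 mRNA measured by qRT-PCR (TaqMan, Fluidigm), normalized to ACTB, GAPDH and POLR2A. Fitted in both directions against DMSO.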

[18] = read-out: Broad substrate specificity ATP-binding cassette transporter ABCG2 (Homo sapiens) (UniProt Q9UNQ0); assay: LTEA_HepaRG_ABCG2: Life Technologies and Expression Analysis (LTEA) Assay for ABC Transporter (ABCG2) using HepaRG (AID 2283465); conditions: mRNA level, 48 h; actives raise or lower the signal
In short: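 HepaRG, 48 h exposure, 8-pt half-log series from 100 uM, 0.5% DMSO vehicle, duplicates. Readout: ABCG2 transcript by qRT-PCR (Fluidigm array), housekeeping-normalized; bidirectional curve fit relative to DMSO baseline.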

[19] = CEETOX_H295R_PROG: CeeTox H295R High-throughput Steroidogenesis Assay for Progesterone (PROG) (AID 2283442); conditions: actives raise or lower the signal;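 for AC50: human H295R adrenal cells primed with 10 µM forskolin before dosing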
In short: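 H295R adrenal cells prestimulated 48 h with 10 uM forskolin, then exposed 48 h to test chemical in 0.1% DMSO. Progesterone in medium quantified by HPLC-MS/MS after MTBE extraction; viability checked by MTT in same wells.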

[20] = CEETOX_H295R_TESTO: CeeTox H295R High-throughput Steroidogenesis Assay for Testosterone (TESTO) (AID 2283457); conditions: actives raise or lower the signal;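 for AC50: cells exposed to chemicals for 48 h before medium collection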
In short: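 H295R adrenal cells, passage ≤10, exposed to chemicals for 48 h. Testosterone in medium measured by MTBE extraction and HPLC-MS/MS against a 7-point standard curve. Bidirectional fit versus DMSO; MTT viability checked in the same wells.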

Measured: AC50

Sequence of Broad substrate specificity ATP-binding cassette transporter ABCG2 (Homo sapiens) (Q9UNQ0 whole entry, looked up): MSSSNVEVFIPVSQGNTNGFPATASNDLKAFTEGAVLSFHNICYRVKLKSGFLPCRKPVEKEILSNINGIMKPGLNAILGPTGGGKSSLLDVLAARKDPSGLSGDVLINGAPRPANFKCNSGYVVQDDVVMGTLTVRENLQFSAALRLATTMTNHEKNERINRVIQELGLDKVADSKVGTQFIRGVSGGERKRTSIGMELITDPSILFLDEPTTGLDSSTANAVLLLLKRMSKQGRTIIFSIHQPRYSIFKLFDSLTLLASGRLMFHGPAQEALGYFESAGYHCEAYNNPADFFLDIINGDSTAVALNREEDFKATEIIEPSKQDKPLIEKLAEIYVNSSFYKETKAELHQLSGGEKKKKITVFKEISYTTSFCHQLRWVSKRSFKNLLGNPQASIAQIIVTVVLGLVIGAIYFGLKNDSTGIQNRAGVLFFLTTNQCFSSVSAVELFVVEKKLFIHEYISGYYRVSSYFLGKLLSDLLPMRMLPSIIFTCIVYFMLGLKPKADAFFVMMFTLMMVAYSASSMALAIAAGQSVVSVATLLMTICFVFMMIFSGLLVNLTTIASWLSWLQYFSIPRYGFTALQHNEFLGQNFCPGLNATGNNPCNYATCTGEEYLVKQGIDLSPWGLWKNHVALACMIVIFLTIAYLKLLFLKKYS
Sequence of Fatty acid synthase (Homo sapiens) (P49327 whole entry, looked up): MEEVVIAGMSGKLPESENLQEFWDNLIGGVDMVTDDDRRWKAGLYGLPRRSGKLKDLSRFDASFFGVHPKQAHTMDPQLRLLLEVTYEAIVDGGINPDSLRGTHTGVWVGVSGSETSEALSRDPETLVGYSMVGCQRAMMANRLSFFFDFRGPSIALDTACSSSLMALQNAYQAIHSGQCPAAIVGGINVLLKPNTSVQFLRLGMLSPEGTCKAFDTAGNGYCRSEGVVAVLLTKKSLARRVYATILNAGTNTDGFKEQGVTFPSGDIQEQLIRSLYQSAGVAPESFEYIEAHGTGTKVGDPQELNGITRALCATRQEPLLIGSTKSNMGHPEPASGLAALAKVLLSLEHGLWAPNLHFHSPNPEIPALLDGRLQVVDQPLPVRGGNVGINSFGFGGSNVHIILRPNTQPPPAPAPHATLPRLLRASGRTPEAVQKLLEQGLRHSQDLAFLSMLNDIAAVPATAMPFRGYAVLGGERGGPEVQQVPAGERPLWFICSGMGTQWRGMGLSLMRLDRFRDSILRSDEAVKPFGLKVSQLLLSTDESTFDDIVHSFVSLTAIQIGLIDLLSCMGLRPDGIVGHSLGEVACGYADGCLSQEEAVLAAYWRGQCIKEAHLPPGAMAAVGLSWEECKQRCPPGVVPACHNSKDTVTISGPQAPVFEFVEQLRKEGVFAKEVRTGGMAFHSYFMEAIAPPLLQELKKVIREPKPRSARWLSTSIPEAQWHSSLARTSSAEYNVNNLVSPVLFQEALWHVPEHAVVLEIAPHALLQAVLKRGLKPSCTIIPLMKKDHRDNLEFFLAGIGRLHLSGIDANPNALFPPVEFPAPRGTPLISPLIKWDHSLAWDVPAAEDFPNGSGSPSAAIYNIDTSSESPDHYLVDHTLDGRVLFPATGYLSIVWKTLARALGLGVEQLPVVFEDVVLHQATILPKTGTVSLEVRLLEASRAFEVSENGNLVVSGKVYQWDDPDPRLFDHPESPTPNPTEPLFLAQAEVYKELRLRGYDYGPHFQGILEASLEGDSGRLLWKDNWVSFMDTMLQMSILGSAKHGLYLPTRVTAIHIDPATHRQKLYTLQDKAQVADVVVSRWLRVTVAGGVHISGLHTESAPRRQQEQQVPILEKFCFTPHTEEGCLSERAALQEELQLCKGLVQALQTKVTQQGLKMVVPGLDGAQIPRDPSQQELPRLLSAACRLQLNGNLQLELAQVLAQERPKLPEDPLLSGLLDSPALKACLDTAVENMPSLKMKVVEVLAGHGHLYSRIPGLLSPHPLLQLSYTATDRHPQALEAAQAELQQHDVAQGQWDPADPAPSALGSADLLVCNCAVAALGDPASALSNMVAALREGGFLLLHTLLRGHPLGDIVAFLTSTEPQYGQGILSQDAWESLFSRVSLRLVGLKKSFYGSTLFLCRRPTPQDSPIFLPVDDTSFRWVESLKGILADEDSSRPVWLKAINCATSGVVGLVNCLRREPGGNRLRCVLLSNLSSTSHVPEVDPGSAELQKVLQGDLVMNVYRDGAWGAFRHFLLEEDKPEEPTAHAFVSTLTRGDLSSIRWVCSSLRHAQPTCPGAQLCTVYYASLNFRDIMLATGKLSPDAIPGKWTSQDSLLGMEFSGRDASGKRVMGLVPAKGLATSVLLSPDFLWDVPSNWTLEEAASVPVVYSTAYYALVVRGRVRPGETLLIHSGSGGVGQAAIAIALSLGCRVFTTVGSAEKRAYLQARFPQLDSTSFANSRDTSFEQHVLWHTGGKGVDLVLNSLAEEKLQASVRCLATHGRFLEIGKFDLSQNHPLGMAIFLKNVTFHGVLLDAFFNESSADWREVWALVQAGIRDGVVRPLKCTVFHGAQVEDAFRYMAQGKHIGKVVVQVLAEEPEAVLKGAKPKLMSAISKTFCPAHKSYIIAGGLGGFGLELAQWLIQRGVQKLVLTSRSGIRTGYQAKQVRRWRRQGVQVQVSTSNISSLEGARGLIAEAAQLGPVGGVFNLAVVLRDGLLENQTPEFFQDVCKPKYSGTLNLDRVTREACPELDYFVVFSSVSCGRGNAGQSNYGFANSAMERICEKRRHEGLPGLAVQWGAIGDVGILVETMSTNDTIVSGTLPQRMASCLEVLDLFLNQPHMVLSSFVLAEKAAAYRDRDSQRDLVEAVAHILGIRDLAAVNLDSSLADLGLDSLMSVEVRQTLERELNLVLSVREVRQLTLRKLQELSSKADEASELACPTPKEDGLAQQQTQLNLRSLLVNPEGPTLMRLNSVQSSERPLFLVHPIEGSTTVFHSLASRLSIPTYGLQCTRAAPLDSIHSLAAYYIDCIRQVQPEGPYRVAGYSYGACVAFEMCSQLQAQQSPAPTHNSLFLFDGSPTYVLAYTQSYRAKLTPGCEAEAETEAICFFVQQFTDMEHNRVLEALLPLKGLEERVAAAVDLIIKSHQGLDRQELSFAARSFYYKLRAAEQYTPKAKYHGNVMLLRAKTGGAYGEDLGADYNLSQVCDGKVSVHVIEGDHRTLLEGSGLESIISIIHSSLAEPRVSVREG

CCCCCCCCCC(=O)O
active: [8] 70.9 µM
not listed: [19] | [20]
inactive: all other assays above

Oc1ccc2ccccc2c1
active: [20] 82.4 µM
not listed: [5] | [8] | [14]
inactive: all other assays above

NCc1cccc(C2CCN(C(=O)c3ccc(C#Cc4ccccc4F)o3)CC2)c1
inactive: [1] | [3] | [4] | [5] | [10] | [12] | [15] | [18]
active: [2] 50 µM | [6] 50 µM | [7] 82.7 µM | [8] 12.7 µM | [9] 89.9 µM | [11] 78.9 µM | [13] 50 µM | [16] 78 µM | [17] 90.6 µM

Cc1oc2c(NC(=O)c3c(Cl)cccc3Cl)cccc2c1C(C)(C)O
active: [2] 31.2 µM | [6] 29.3 µM | [8] 8.74 µM | [13] 80.5 µM | [15] 16.1 µM | [16] 23.8 µM | [17] 33.8 µM
not listed: [3] | [7] | [14] | [20]
inactive: all other assays above

C[C@]12CC[C@@H]3c4ccc(O)cc4CC[C@H]3[C@@H]1CCC2=O
active: [19] 0.849 µM | [7] 50 µM | [13] 14.4 µM | [18] 16.7 µM
not listed: [5] | [8] | [20]
inactive: all other assays above

Cc1c2ccccc2c(C)c2c1ccc1ccccc12
active: [1] 66.1 µM | [2] 51 µM | [4] 35.1 µM | [5] 86.4 µM | [6] 48.5 µM | [8] 11.9 µM | [9] 40.9 µM | [10] 75 µM | [11] 61.9 µM | [12] 13 µM | [15] 12.7 µM | [16] 30.6 µM | [18] 12.8 µM
inactive: [19] | [3] | [20] | [13] | [17]

O=C(O)Cc1cc(I)c(Oc2ccc(O)c(I)c2)c(I)c1
inactive: [3] | [9] | [12] | [13] | [15] | [17]
active: [1] 88.6 µM | [2] 50 µM | [4] 82.7 µM | [5] 87.5 µM | [6] 9.92 µM | [10] 50 µM | [11] 94.5 µM | [16] 20.2 µM | [18] 73.1 µM
